Compound activity deposited in PubChem by Paczesny and Yang Labs, IUPUI and University of Michigan.
This excerpt belongs to a sample that is enriched for hits.
ST2 inh = inhibitors of human ST2 (IL1RL1) binding to IL-33, primary screen, biochemical, AlphaLISA | Interleukin-1 receptor-like 1 (Homo sapiens), Q01638 | AlphaLISA ST2-Fc/biotin-IL-33 interaction, 1 h | inhibition, % for hits at 17 µM | actives 2.3% (n = 78,000); in the data active = inhibition above about 30%
Target sequence (Q01638 whole entry, looked up): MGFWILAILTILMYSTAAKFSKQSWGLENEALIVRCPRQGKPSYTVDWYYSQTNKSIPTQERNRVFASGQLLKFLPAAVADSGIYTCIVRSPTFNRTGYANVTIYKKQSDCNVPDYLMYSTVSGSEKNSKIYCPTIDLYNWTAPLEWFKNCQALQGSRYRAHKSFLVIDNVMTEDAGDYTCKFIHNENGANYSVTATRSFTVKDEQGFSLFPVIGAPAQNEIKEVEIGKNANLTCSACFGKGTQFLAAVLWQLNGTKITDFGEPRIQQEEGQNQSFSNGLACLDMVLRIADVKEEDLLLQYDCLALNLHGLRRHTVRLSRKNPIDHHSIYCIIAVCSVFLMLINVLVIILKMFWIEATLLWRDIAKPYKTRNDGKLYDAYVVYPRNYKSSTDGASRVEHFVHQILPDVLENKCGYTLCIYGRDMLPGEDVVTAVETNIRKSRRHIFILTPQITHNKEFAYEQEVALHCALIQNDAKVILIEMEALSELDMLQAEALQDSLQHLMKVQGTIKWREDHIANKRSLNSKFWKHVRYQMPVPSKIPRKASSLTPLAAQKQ
* = called active by the depositor; i = inactive.

SMILES	ST2 inh
COc1cc(Cl)c(C2Nc3ccccc3-c3nnc(SC)nc3O2)cc1OC (stereo not given)	i
COc1ccc(C2=NN(CN3C(=O)C(=O)c4ccccc43)C(c3cccc([N+](=O)[O-])c3)C2)cc1 (stereo not given)	39.0%*
COc1ccc(Nc2cc(C)nc(N3CCN(S(=O)(=O)c4ccc(OC)c(C)c4)CC3)n2)cc1	i
Cc1cc(NC(=O)/C=C\c2ccc3c(c2)OCO3)nc2c1c(=O)oc1ccccc12	43.0%*
COc1ccc(-c2csc(=Nc3ccccc3)n2CCO)cc1F	48.0%*
O=C(CCCn1c2ccccc2c(=O)c2ccccc21)Nc1c(F)cccc1F	i
Cc1ccc(Cl)cc1NC(=O)c1ccccc1C(=O)Nc1cc(Cl)ccc1C	i
O=C1CC(Sc2ccccn2)C(=O)N1c1ccc(Br)cc1 (stereo not given)	40.0%*
CC(C)(C)NSc1nc2ccccc2s1	i
CN(C(=O)c1cccs1)C(Cc1ccccc1)C1CCN(C(=O)C2=CCCC2)CC1 (stereo not given)	i
COc1ccc(C2=Cc3cc(OC)c(OC)cc3/C(=C/c3ccc(OC)c(OC)c3)O2)cc1	i
C=CC(C)(O)CC/C=C(\C)CCC(O)C(C)(C)O (stereo not given)	43.0%*
Oc1c(Cl)cc(Br)cc1C=Nc1ccccc1	i
O=C1NC(=O)/C(=C/c2ccc(-c3cccc(Cl)c3Cl)o2)N1	i
O=C(Nc1ccccc1-c1ccccc1)c1ccccc1	i
COCCN1CCN(C(=O)C2CCC(=O)N(CCc3ccccn3)C2)CC1 (stereo not given)	i
Cc1ccc(C)c(NC(=O)CCN2CCCC2)c1	i
CCCOc1ccc(C(=O)Nc2ccc([N+](=O)[O-])cc2OC)cc1	i
CCc1c(C)c(C#N)c2nc3ccccc3n2c1NCCOC	i
Cc1nnc(NC(=O)c2ccc(C(C)C)cc2)s1	92.0%*
CC(Oc1ccccc1)C(=O)Nc1cccc(Cl)c1 (stereo not given)	i
CCCc1cnc(-c2cc(F)ccc2C)nc1	i
CC1=NN(c2ccc(F)cc2)C(=O)/C1=C/c1ccc(N(C)C)cc1	i
Cc1ccc(COc2ccc(/C=C3\SC(=O)N(CC(=O)N4CCOCC4)C3=O)cc2)cc1	i
CC(C)Nc1ccnc(-c2ccc3c(c2)OCO3)n1	i
SMILES	ST2 inh
CC(C)Cc1cc(C(=O)N2CCCN(C(=O)C3CCCO3)CC2)n(C)n1 (stereo not given)	i
COc1cccc(NC(=O)c2ccccc2-c2ccccc2C(=O)O)c1	i
Cc1cccc2sc(NC(=O)CNS(=O)(=O)c3cccs3)nc12	i
O=C(O)c1ccccc1N1C(=O)C2C3CC(C(Br)C3Br)C2C1=O (stereo not given)	i
OC1CCCN(Cc2ccc(Br)s2)C1 (stereo not given)	i
Cn1c(=O)c2c(nc(NCc3ccccc3)n2Cc2ccccc2Br)n(C)c1=O	i
O=C(c1ccccc1)c1cc(Br)ccc1O	i
COc1ccc(C(O)=C2C(=O)C(=O)N(CCCN(C)C)C2c2cccs2)c(C)c1 (stereo not given)	i
CCCC(NC(=O)C1CCOCC1)c1ccccc1 (stereo not given)	i
CCc1nc(C)c(C(=O)N2CCc3c(nc(-c4ccccc4)[nH]c3=O)C2)o1	i
CCOc1ccc(C(=O)N2CCN(c3ccc([N+](=O)[O-])c(-n4nc(C)cc4C)c3)CC2)cc1	i
CC1(C)Cc2ccccc2-c2nnc(-c3ccccc3)n21	i
N#Cc1cc2c(=O)n3ccccc3nc2n(CCCn2ccnc2)c1=N	31.0%*
CCCCCC(=O)NC(Nc1c(C)n(C)n(-c2ccccc2)c1=O)C(Cl)(Cl)Cl (stereo not given)	i
O=Cc1ccc(S(=O)(=O)c2ccc(Cl)cc2)cc1	i
CS(=O)(=O)NCCC1CN(Cc2ccnc3ccccc23)CCO1 (stereo not given)	i
O=c1oc2ccc(Cl)cc2nc1C=C(O)c1ccc(F)cc1	i
COc1ccc(-c2ccc(/C=C3\C(=O)N(c4cccc(Cl)c4)N=C3C)o2)cc1[N+](=O)[O-]	49.0%*
CC1=Nc2c([nH]c3ccccc23)-c2cc(C)ccc2N1	32.0%*
CC1CC(C)CN(c2nc3c(c(=O)n(C)c(=O)n3C)n2Cc2ccc(F)cc2)C1 (stereo not given)	i
C(=C\c1cc(/C=C/c2ccccc2)ncn1)/c1ccccc1	i
Nc1nnc(SCc2cccc(I)c2)s1	i
COc1ccc(Nc2cc(C)nc3c(C)c(C)ccc23)cc1OC	i
Cc1c(CN2CCOC3(CNCCOC3)C2)[nH]c2ccc(F)cc12 (stereo not given)	i
CC(C)(C)c1ccc(S(=O)(=O)N=C2C=CC(=O)c3ccccc32)cc1	44.0%*
NCC(O)CN1CCOCC1 (stereo not given)	i
Cc1ccc(CN2CCC(O)CC2)cc1	i
Cc1ccc(S(=O)(=O)Nc2cccc(Cl)c2)cc1	i
